Columns and labels:
Test in all cases: log2 ratio of Biotin-Ahx-Ub-VS probe labelling (fragment/DMSO); higher = less target engagement (more negative = stronger competition), active = hit call of the paper (q ≤ 0.05, log2 ratio ≤ -1)
Conditions in all cases: compound concentration: 200 uM; treatment time: 3 h
USP34 = USP34 (UniProt Q70CQ2)
How it was run: (§1)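 Global-median-normalised Spectronaut label-free quantities were compared by unpaired t-test, and values are average log2 ratios of fragment over vehicle. Only proteins with ≥2 unique peptides were used. HEK293T lysate (495 µg per sample) was treated in triplicate with fragment at 200 µM or vehicle for 3 h and then with Biotin-Ahx-Ub-VS at 0.5 µM final for 1 h. Labelled DUBs were then NeutrAvidin-enriched, digested with LysC and trypsin, and run by diaPASEF LC-MS/MS.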

USP36 = biological target: T1, USP36 (UniProt Q9P275)
T1 sequence (whole entry): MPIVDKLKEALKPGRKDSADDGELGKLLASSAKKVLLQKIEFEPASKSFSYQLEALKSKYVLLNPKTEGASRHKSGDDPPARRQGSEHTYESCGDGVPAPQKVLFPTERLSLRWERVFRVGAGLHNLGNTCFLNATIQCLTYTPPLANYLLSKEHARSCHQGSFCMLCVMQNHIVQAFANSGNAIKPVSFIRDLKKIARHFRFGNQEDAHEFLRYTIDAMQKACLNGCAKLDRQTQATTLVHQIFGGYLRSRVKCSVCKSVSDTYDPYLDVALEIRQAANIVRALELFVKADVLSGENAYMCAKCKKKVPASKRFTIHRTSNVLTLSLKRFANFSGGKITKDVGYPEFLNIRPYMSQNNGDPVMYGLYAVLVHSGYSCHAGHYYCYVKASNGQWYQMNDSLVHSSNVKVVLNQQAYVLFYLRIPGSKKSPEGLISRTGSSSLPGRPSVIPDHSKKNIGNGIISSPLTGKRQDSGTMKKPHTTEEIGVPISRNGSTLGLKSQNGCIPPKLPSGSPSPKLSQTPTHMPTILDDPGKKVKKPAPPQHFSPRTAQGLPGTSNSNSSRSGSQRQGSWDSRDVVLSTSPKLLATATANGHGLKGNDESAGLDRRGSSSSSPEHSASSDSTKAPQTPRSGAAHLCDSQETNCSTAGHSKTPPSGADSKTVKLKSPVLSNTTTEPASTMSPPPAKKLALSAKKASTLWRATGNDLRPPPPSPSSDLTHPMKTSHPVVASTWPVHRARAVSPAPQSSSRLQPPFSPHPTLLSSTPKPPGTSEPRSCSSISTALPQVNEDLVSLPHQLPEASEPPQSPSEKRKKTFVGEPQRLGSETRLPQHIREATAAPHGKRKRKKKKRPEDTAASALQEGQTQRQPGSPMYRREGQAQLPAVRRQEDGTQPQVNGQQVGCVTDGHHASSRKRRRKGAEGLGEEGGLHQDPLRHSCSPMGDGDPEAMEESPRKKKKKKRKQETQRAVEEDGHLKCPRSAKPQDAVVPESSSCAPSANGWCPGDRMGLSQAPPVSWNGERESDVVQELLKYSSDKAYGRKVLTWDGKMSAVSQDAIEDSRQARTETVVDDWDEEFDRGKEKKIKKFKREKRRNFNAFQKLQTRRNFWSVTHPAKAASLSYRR
How it was run: as §1

USP38 = biological target: T2, USP38 (UniProt Q8NB14)
T2 sequence (whole entry): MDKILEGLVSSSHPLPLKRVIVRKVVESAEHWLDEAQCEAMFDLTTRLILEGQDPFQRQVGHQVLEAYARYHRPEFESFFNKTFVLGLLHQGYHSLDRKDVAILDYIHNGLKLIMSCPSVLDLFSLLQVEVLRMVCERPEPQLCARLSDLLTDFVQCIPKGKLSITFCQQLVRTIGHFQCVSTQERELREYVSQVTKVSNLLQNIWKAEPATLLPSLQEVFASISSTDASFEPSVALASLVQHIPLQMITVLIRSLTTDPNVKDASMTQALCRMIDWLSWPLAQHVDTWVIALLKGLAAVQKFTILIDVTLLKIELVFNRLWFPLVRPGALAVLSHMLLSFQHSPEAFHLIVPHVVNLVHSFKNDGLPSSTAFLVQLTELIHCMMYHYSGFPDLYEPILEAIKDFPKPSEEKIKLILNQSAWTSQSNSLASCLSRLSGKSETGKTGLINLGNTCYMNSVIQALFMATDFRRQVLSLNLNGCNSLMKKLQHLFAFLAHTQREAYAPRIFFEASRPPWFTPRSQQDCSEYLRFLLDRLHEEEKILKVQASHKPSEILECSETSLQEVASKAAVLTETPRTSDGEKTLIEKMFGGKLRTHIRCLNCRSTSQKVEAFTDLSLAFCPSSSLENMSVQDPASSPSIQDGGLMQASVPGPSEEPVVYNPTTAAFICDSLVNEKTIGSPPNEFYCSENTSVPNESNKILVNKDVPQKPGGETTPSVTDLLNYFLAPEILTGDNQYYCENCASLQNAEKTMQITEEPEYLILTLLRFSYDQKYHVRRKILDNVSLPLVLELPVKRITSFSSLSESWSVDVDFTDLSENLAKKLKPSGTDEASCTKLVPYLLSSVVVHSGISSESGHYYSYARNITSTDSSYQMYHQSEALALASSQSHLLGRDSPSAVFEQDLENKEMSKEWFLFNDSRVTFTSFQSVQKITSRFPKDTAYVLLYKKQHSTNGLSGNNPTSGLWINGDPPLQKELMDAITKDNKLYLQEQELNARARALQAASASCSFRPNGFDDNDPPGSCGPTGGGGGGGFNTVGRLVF
How it was run: as §1

USP39 = biological target: T3, USP39 (UniProt Q53GS9)
T3 sequence (whole entry): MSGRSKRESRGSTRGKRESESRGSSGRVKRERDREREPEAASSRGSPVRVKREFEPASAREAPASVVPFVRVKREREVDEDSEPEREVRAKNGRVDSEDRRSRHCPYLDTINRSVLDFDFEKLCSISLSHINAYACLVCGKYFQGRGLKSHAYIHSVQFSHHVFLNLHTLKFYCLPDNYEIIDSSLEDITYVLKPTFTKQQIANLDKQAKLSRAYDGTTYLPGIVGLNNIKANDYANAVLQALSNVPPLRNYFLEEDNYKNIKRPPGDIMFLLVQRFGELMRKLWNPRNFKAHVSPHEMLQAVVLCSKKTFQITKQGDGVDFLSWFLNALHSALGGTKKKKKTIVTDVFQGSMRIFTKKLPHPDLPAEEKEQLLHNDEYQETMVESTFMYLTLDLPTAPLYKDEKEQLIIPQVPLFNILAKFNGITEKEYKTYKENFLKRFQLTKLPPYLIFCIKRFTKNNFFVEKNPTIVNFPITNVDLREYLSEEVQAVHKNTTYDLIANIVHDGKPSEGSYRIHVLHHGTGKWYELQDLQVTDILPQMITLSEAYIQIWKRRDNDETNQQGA
How it was run: as §1

USP4 = biological target: T4, USP4 (UniProt Q13107)
T4 sequence (whole entry): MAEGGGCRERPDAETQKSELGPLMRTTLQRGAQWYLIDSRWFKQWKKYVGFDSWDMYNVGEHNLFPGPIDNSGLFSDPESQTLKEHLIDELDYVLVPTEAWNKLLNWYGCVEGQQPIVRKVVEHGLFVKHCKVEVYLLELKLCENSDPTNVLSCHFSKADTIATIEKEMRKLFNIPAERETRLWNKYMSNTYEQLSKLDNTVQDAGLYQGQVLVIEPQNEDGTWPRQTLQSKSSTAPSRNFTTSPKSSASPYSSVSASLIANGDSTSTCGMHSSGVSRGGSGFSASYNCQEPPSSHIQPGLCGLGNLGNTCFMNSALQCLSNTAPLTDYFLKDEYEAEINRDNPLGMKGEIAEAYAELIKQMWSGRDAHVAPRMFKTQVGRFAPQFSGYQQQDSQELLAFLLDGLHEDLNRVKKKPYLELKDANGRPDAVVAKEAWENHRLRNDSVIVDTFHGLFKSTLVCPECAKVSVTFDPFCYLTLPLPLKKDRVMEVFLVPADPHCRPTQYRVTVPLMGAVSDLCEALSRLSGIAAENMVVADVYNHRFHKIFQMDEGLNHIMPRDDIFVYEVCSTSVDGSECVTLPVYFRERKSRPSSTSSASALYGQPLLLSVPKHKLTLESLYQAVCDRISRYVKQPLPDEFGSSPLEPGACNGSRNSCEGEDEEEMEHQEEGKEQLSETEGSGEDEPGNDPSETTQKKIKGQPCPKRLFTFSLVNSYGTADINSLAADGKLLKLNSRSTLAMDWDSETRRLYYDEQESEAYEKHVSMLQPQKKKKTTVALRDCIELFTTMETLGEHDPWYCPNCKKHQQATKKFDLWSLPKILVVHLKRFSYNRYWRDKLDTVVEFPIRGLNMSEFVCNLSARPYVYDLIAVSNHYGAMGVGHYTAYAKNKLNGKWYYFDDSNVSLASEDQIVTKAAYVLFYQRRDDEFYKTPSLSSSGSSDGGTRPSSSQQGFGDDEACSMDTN
How it was run: as §1

Measured: log2 ratio of Biotin-Ahx-Ub-VS probe labelling

Chain of USP34 (Q70CQ2 whole entry, the tested form may be a part): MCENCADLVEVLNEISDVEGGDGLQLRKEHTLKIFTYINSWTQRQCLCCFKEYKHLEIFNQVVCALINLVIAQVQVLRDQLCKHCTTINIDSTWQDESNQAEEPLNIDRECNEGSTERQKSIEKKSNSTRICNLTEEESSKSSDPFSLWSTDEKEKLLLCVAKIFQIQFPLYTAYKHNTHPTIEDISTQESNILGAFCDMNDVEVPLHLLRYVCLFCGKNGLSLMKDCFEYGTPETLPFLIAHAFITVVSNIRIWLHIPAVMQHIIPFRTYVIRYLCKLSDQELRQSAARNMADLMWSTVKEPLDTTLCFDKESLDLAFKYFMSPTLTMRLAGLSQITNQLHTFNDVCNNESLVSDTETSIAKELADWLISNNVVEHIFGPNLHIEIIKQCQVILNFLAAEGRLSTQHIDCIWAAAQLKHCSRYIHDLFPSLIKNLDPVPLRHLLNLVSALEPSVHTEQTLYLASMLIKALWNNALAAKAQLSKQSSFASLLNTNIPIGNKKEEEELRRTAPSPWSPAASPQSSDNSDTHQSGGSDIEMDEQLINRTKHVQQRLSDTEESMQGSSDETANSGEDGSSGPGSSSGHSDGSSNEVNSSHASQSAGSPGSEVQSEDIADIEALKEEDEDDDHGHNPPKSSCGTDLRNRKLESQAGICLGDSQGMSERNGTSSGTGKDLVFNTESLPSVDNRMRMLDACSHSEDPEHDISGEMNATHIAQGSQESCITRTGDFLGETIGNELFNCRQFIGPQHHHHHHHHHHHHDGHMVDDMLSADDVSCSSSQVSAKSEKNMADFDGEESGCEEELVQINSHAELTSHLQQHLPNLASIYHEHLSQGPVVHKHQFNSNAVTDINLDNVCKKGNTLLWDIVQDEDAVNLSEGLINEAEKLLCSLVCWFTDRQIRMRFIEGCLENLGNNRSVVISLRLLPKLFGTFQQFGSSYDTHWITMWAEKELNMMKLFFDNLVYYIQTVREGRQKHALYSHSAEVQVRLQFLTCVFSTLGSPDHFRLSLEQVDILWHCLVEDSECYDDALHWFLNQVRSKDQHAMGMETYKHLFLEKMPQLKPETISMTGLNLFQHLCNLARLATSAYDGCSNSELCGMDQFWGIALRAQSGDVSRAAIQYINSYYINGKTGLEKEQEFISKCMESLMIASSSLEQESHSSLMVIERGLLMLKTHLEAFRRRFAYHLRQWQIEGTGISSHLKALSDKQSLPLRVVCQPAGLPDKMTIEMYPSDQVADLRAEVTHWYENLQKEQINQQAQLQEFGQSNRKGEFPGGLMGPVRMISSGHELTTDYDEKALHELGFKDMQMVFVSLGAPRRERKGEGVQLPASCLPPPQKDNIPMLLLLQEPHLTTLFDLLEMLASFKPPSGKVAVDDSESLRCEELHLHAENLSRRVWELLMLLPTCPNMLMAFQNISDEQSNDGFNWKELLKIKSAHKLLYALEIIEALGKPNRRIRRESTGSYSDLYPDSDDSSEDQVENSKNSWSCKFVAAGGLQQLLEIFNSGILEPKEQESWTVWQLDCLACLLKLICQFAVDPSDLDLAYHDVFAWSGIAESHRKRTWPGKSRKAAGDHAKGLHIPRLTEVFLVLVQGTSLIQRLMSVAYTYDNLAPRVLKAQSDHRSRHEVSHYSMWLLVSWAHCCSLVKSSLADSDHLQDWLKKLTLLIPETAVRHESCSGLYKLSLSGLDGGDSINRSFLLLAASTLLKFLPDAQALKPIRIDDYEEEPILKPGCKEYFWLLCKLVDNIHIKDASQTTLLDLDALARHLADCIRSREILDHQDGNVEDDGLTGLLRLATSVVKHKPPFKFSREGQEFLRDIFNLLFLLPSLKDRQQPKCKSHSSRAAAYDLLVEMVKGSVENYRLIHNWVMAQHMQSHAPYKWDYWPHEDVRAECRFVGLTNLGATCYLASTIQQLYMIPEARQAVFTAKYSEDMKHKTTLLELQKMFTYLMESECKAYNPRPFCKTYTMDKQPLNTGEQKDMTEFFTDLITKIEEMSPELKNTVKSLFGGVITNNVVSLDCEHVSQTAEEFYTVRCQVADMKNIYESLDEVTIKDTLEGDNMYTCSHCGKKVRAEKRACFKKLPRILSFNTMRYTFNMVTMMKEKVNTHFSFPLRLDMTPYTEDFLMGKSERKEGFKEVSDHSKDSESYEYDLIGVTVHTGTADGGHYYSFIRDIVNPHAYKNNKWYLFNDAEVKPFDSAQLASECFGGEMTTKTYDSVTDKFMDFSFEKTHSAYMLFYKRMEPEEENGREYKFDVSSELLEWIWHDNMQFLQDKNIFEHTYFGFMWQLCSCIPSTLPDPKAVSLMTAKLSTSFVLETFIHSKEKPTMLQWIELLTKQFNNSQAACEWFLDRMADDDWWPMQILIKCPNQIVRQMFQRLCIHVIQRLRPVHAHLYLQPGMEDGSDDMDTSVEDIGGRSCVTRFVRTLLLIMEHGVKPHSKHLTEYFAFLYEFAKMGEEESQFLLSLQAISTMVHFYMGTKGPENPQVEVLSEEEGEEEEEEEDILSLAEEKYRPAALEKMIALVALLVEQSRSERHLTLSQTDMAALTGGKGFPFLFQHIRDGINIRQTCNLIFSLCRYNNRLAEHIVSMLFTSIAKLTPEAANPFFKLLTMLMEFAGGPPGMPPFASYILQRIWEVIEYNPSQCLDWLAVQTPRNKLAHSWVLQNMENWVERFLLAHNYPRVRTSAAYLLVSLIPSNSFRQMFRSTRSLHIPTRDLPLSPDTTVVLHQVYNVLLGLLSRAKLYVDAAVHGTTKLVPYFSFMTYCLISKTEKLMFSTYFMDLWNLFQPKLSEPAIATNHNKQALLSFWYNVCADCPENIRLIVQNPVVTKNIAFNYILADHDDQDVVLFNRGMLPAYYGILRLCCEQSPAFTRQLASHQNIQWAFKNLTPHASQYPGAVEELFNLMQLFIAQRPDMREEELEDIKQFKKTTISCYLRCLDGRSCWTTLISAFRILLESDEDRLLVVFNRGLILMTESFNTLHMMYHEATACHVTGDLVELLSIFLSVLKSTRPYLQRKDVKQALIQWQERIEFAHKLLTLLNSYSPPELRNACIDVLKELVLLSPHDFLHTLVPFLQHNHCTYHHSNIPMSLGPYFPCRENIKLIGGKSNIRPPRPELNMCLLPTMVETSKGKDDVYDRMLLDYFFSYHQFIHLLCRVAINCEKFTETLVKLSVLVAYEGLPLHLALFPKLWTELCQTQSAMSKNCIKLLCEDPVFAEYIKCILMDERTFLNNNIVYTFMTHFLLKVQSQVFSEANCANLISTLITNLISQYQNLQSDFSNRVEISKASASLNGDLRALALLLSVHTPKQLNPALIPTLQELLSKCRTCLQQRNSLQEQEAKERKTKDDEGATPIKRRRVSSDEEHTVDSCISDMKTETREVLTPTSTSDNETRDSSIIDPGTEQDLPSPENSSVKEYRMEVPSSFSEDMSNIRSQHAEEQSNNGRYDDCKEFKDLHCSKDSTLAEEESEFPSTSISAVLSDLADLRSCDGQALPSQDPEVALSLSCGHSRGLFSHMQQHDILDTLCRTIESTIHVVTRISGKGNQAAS

CC(NC(=O)CCl)c1ccc2[nH]ncc2c1 (stereo not given)
inactive: USP34 -0.271 | USP36 -0.00241 | USP38 -0.222 | USP39 -0.146 | USP4 -0.324
